High-throughput results: PubChem, The Scripps Research Institute Molecular Screening Center
DAX1 inh-1: DAX1 (NR0B1) inhibitors, primary screen, cell-based, HEK293, Gal4-DAX1, luciferase luminescence; hit rate 0.99% among 340,000; Nuclear receptor subfamily 0 group B member 1 (Homo sapiens), P51843; HEK293 Gal4-DAX1 luciferase reporter; inhibition, % at 6.75 µM; AID 504766, 2011;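 active = inhibition above the mean over all tested compounds plus 3 SD, cut at about 4.2% in these data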;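 note: inhibition shows as a rise in luminescence from relieved DAX1 repression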
Target sequence (P51843 207-470 limits assumed): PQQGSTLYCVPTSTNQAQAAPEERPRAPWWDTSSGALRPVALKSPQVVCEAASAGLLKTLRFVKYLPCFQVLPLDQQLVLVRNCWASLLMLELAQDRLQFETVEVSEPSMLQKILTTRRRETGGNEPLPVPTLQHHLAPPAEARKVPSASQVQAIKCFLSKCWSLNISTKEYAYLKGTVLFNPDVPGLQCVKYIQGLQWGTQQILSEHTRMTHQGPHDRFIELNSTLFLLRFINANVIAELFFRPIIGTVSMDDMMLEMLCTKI
ssDAF-12 act: S. stercoralis DAF-12 nuclear receptor activators, primary screen, cell-based, luminescence, HEK293, GRIP1 co-expression, lit1-tk-luc; HEK293 ssDAF-12/GRIP1 lit1-tk-luc reporter; % of 3 µM dafachronic acid response; hit rate 1% among 370,000; activation, % at 6.8 µM; Nuclear hormone receptor DAF-12 (Strongyloides stercoralis); AID 652126, 2013;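 active = activation above the mean over all tested compounds plus 3 SD, cut at about 0.9% in these data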
DAX1 inh-2: DAX1 (NR0B1) inhibitors on StAR promoter, primary screen, cell-based, luminescence, SF-1 (NR5A1), full-length DAX-1 | hit rate 1.1% among 370,000 | inhibition, % at 6.8 µM | HEK293T StAR-luciferase reporter, SF-1/DAX-1 repression relief;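 active = inhibition above the mean over all tested compounds plus 3 SD, cut at about 3.6% in these data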;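 note: higher inhibition means more luminescence from relief of DAX-1 repression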
hcDAF-12 act: H. contortus DAF-12 nuclear receptor activators, primary screen, cell-based, luminescence, HEK293, lit1-tk-luc reporter. HEK293 hcDAF-12 lit1-tk-luc reporter; 0% DMSO, 100% Δ7-dafachronic acid. activation, % at 6.8 µM. hit rate 1.4% among 370,000. AID 652067, 2013;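 active = activation above the mean of all tested compounds plus 3 SD, cut at about 5.5% in these data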
hgDAF12 agonist: H. glycines DAF-12 receptor agonists, primary screen, cell-based, luminescence, HEK293, GAL4 fusion, UAS-luciferase. hit rate 1.8% among 370,000. activation, % at 6.8 µM. HEK293 GAL4-hgDAF12 UAS-luciferase reporter, agonist luminescence; normalized to butyrate control. Nuclear hormone receptor DAF-12 (Heterodera glycines), GAL4 fusion. AID 687014, 2013;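 active = activation above a cutoff set at the mean of all screened compounds plus 3 SD, cut at about 10% in these data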
LXRb hcDAF ctr: LXR agonists, Gal4 luciferase reporter, confirmation, counter-screen for hcDAF-12 agonist project, cell-based, luminescence, HEK293, H. contortus campaign. shares compounds with hcDAF-12 act. HEK293 Gal4-LXR tk-luc reporter, 24 h; normalized: DMSO 0%, positive control 100%. activation, % at 6.8 µM. 3,400 tested, under 10 active. AID 743027, 2013;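 active = mean percent activation of the reporter above a cutoff set as the average over tested compounds plus their standard deviation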
hcDAF12 ag: H. contortus DAF-12 receptor agonists, confirmation, cell-based, luminescence, HEK293, lit1-tk-luc, triplicate; shares compounds with hcDAF-12 act; HEK293 hcDAF-12 lit1-tk-luc reporter; % of Δ7-dafachronic acid response; activation, % at 6.8 µM; hit rate 61% among 3,400; AID 743032, 2013;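 active = mean activation across triplicate tests above the threshold derived from the earlier primary screen, cut at about 5.5% in these data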
hgDAF12 ag: H. glycines DAF-12 receptor agonists, confirmation, cell-based, luminescence, HEK293, GAL4-LBD fusion. shares compounds with hgDAF12 agonist. HEK293 GAL4-hgDAF12 luciferase reporter, agonist mode; percent of butyrate response. activation, % at 6.8 µM. hit rate 80% among 3,300;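 active = mean activation over triplicate wells above the hit cutoff derived from the earlier primary screen, cut at about 11% in these data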
LXRb DAF12 ctr: LXR agonists, Gal4 luciferase reporter, confirmation, counter-screen for hgDAF-12 agonist project, cell-based, luminescence, HEK293, H. glycines campaign | shares compounds with hgDAF12 agonist | 24 h | activation, % at 6.8 µM | 3,300 tested, under 10 active | AID 743051, 2013;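 active = mean activation of the triplicate above a set limit carried over from the primary screen, none filed active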
Hits are given with their value; – = inactive; · = no result shown. An excerpt weighted towards active compounds, which were near 4.1% of everything screened.

SMILES	DAX1 inh-1	ssDAF-12 act	DAX1 inh-2	hcDAF-12 act	hgDAF12 agonist	LXRb hcDAF ctr	hcDAF12 ag	hgDAF12 ag	LXRb DAF12 ctr
CCOc1ncccc1C(=O)OCC(=O)Nc1ccc(-c2nc3ccc(C)cc3s2)cc1	–	1.0	4.4	7.5	18	–	5.7	18	–
Cc1cccc(OCC(=O)N=Nc2c(O)[nH]c3ccc([N+](=O)[O-])cc23)c1	·	–	–	–	–	·	·	·	·
CCc1ccc(C2CC(c3ccco3)=NN2S(C)(=O)=O)cc1 (stereo not given)	–	1.3	–	9.2	18	–	8.9	18	–
COC(=O)c1ccc(S(=O)(=O)N2CCC(NC(=O)CCC3CCCC3)CC2)cc1	·	–	–	–	–	·	·	·	·
O=C(Nc1nccs1)c1ccc(-c2ccc(Cl)cc2)o1	4.6	1.3	4.3	6.6	17	–	–	22	–
Cc1ccc(Nc2nc(N)c3ccccc3n2)cc1C	–	0.9	–	6.6	16	–	8.0	21	–
c1csc(C2=NNC(=NC3CCCCC3)SC2)c1	·	1.5	–	10.2	16.8	–	–	16.2	–
CC1=CN2C(=N)/C(=C/c3ccc(C)o3)C(=O)N=C2S1	–	–	4.0	14.9	20.1	–	–	11.6	–
C=CCn1c[n+](CC(=O)c2ccc(Br)s2)c2ccccc21	·	–	–	–	–	·	·	·	·
FC(F)(F)c1ccc(Oc2ccc3cc(Br)ccc3c2)nc1	–	–	–	–	–	·	·	·	·
CN1C(=O)C2C=CC1C1C(=O)N(c3ccccc3)C(=O)C21 (stereo not given)	–	–	4.0	9.5	17	–	6.2	–	–
O=C(NNC(=S)Nc1ccc(Br)cc1)c1cccnc1	–	–	–	–	–	·	·	·	·
CC(=O)Nc1ccc(NC(=O)COC(=O)[C@@H]2CCCN2C(=O)c2cccs2)cc1	–	–	–	–	–	·	·	·	·
CSCCCNC(=O)CN1C(=O)C2CCCCN2C(=O)c2ccccc21 (stereo not given)	·	–	–	–	–	·	·	·	·
CC(C)N(CCNC(=O)c1ccc(OCC2CCCO2)cc1)C(C)C (stereo not given)	–	–	–	–	–	·	·	·	·
CC(=O)N1CCN(C(=O)c2cc(S(=O)(=O)N3CCN(c4ccccc4)CC3)ccc2Cl)CC1	–	–	–	–	–	·	·	·	·
Cc1ccn2cc(-c3ccc(NS(=O)(=O)c4ccccc4)cc3)nc2c1	–	–	–	–	–	·	·	·	·
COc1ccccc1C(=O)Nc1nnc(-c2ccc3c(c2)CCCC3)o1	–	–	–	–	–	·	·	·	·
Cc1ccc(-c2cc(-c3cccs3)[nH]n2)c(O)c1	–	2.3	4.3	18.9	19.1	–	12.5	20.9	–
COc1cc2c(cc1NC(=O)C(C)OC(=O)C1CC(=O)N(Cc3ccco3)C1)oc1ccccc12 (stereo not given)	–	1.5	–	8.8	–	–	8.0	·	·
O=c1c2ccccc2cnn1-c1ccc2ccccc2c1	–	1.4	–	12.8	18.1	–	6.6	16.8	–
Cc1nc2cc(-c3ccc(Cl)cc3)nn2c(NCCN(C)C)c1C	–	1.5	–	13	–	–	7.5	·	·
O=C(Nc1c2c(nn1-c1ccc(F)cc1)CS(=O)C2)c1ccc2c(c1)OCO2 (stereo not given)	–	–	–	–	–	·	·	·	·
O=C(NCCCO)C(=O)Nc1cc2c3c(c1)CCN3C(=O)CC2	–	–	–	–	–	·	·	·	·
CC(=O)Nc1ccc(S(=O)(=O)NCC(=O)OC(C)c2ccccc2Cl)cc1 (stereo not given)	–	–	–	–	–	·	·	·	·
